High-throughput results as filed in PubChem BioAssay.
UCHL1 block = blocks human UCHL1 ubiquitin-rhodamine cleavage; P09936; purified UCHL1, Ub-rhodamine cleavage fluorescence; inhibition, % at 20 µM; hit rate 0.2% among 47,000
OTUD3 inh = human OTUD3 deubiquitinase inhibition. Q5T2D3. purified OTUD3, Ub-rhodamine fluorescence, 2 h. inhibition, % at 25 µM. hit rate 0.7% among 47,000. AID 1645858
USP7 inh = inhibitors of human USP7 deubiquitinase; Q93009; purified USP7, Ub-rhodamine cleavage fluorescence; inhibition, % at 20 µM; hit rate 0.3% among 47,000
USP28 block = inhibitors of human USP28 deubiquitinase; purified USP28, Ub-rhodamine cleavage fluorescence, 30 min; inhibition, % at 25 µM; hit rate 3% among 47,000; AID 1645857
Target sequence (Q96RU2 whole entry, looked up): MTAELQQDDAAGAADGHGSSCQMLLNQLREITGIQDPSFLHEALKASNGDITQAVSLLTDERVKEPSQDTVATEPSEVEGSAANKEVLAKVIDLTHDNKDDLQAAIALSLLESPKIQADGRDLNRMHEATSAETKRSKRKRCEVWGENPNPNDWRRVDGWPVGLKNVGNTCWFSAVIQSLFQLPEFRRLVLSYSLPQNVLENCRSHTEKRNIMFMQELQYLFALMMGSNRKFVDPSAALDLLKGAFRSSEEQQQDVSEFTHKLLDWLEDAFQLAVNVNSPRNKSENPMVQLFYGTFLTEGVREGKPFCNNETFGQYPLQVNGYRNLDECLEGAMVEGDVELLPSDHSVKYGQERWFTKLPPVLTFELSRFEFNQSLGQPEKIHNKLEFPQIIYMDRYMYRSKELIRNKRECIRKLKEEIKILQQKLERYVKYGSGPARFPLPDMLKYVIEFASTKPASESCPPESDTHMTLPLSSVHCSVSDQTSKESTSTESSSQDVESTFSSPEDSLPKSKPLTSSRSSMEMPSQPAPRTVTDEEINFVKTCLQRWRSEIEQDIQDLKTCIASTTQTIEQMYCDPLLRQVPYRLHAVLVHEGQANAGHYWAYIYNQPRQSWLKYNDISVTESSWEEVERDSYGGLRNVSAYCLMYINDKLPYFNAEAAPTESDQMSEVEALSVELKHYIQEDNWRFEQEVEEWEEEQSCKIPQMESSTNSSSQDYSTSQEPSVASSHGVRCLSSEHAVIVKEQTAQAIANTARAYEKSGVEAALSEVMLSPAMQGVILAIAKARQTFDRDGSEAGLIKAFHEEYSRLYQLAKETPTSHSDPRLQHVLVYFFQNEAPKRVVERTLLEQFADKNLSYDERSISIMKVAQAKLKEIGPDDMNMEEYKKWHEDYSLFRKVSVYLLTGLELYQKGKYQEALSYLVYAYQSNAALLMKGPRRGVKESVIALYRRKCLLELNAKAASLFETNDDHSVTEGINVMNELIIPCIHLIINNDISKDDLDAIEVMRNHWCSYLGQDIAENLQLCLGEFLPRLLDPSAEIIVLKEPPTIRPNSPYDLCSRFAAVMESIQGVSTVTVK
USP10 inh = human USP10 deubiquitinase inhibition | purified USP10, Ub-rhodamine fluorescence, 60 min | inhibition, % at 20 µM | hit rate 1.1% among 47,000 | AID 1645856
An asterisk follows results filed as active; . = not tested or not shown. This is a sample that favours compounds with a hit; in the whole collection about 4.2% have one here. Rule as the data show it: active = inhibition above about 30%; inactive = the rest.

SMILES	UCHL1 block	OTUD3 inh	USP7 inh	USP28 block	USP10 inh
O=C(CN1CCCCC1)Nc1nnc(-c2ccc([N+](=O)[O-])cc2)s1	7	40*	4	35*	11
O=C(O)c1c(Nc2nnc(Cn3ccc(C(F)(F)F)n3)s2)sc2c1CCCC2	-3	3	4	2	0
Cc1ccccc1-c1nnc2sc(COc3ccc(Cl)cc3)nn12	5	37*	8	53*	26
Cc1ccc(C(=O)Nc2c(C(=O)N3CCN(c4ccccc4)CC3)[nH]c3ccccc23)cc1	3	46*	-4	13	4
O=C(c1ccncc1)N1C[C@@H]2OCC(=O)N(CC3CC3)[C@@H]2C1	0	0	0	-1	0
CO/C1=C\C(C)=C/[C@@H](C)[C@@H](O)[C@@H](C)C/C(C)=C/C=C/[C@H](OC)[C@@H]([C@@H](C)[C@@H](O)[C@H](C)[C@@]2(O)C[C@@H](OC(=O)/C=C/C(N)=O)[C@H](C)[C@@H](C(C)C)O2)OC1=O	1	22	16	23	28
CSc1cccc(NC(=O)c2cc(-c3cccnc3)n[nH]2)c1	4	0	.	53*	27
Cc1ccc(-c2nc(Cn3cnc4ccccc4c3=O)cs2)cc1	1	22	9	33*	15
COc1cc(O)c2c(c1C)C(C)(C(C)=O)OC2=O (stereo not given)	1	5	2	-3	-6
O=C(OCC(=O)N1CCC(Cc2ccccc2)CC1)c1ccc(N2CCCC2=O)cc1	0	3	1	43*	-6
CCn1c(COc2cccc(C(F)(F)F)c2)nnc1SCc1ccc(Cl)cc1	9	24	-29	59*	18
O=C(Nc1ccc(N2CCCCC2)c(F)c1)c1ccccc1F	5	-4	2	-8	-1
CCn1c(=O)c(=O)[nH]c2cc(C(=O)Nc3cccc(-c4csc(C)n4)c3)ccc21	0	-3	-1	75*	2
Cc1c(-c2ccc(C#N)cc2)oc2ccc(Br)cc2c1=O	2	-1	7	0	3
Cc1c(-c2nc(-c3ccccc3Cl)no2)nnn1-c1cccc(F)c1	3	24	8	27	38*
CN1CCN(C(=O)c2ccc(-c3ccc(NCc4ccccc4)nn3)cc2)CC1	-2	-6	-1	0	-4
Cc1cc(NC(=O)Cn2c(=O)n(CCCCC(=O)NCc3ccco3)c(=O)c3ccccc32)ccc1Br	1	18	5	0	60*
Cc1ccc(NC(=O)Cn2c(=O)n(CC(=O)NCc3ccco3)c(=O)c3ccccc32)cc1C	-7	41*	-2	44*	21
Cc1ccc(C(=O)NCC2COCCO2)cc1NC(=O)c1nsc2ccccc12 (stereo not given)	0	-8	-7	-5	0
CCc1ccc(NC(=O)c2nnn(-c3cccc(F)c3)c2C)cc1	1	8	7	17	2
O=c1[nH]c(C2CCN(S(=O)(=O)c3ccc(S(=O)(=O)NC4CCCCC4)cc3)CC2)nc2c1nnn2Cc1ccc(F)cc1	7	14	8	44*	36*
CCOC(=O)C1=C(CS(=O)(=O)c2ccc(Cl)cc2)NC(=O)NC1c1ccc(C(C)C)cc1 (stereo not given)	-1	3	-4	3	7
COc1cccc(NC(=O)c2ccc3noc(-c4ccc(Cl)cc4)c3c2)c1	0	0	5	0	14
COCC(C)Nc1ncc(-c2cnccn2)c(-c2ccc(C)s2)n1 (stereo not given)	3	3	2	12	2
CCOc1ccc(NC(=O)Cn2c(=O)n(CCC(=O)NCc3ccco3)c(=O)c3ccccc32)cc1	8	11	0	8	45*
SMILES	UCHL1 block	OTUD3 inh	USP7 inh	USP28 block	USP10 inh
CCC(C)c1ccc(NC(=O)COc2nc3ccccc3nc2C)cc1 (stereo not given)	-3	-4	-3	-6	-12
Cc1nc(-c2ccccc2)sc1C(=O)CSc1cccc(Cl)c1Cl	-1	15	2	-1	8
COc1cccc(/C=C/C(=O)Nc2ccc(N3CCOCC3)cc2)c1OC	4	6	7	60*	3
COc1cc2c(cc1OC)-c1cc(NCc3cc(OC)c(OC)c(OC)c3)nc(=O)n1CC2	-6	41*	-3	1	-8
O=c1[nH]c(C2CCN(S(=O)(=O)c3ccc(S(=O)(=O)NC4CCCCC4)cc3)CC2)nc2c1nnn2Cc1c(F)cccc1Cl	6	15	15	55*	45*
CCCOC(=O)c1cc(NC(=O)c2ccc(OCC)c(Cl)c2)ccc1N1CCOCC1	3	-2	5	49*	6
Cc1ccc(C)c(Cn2nnc3c(=O)[nH]c(C4CCN(S(=O)(=O)c5ccc(S(=O)(=O)NC6CCCC6)cc5)CC4)nc32)c1	2	-4	15	21	30
CCOc1ccc(NC(=O)Cn2c(=O)n(CCCCCC(=O)NCc3ccc(F)cc3)c(=O)c3sccc32)cc1	6	32*	29	21	51*
O=C(O)c1cccc(NC(=O)C(Sc2cccc(NC(=O)c3cccc(Cl)c3)c2)c2ccccc2)c1 (stereo not given)	4	3	-5	26	46*
Cc1ccc(C(=O)Nc2c(C(=O)N3CCN(c4cccc(C)c4)CC3)[nH]c3ccccc23)cc1	0	-49	-11	-46	0
COc1ccc(NC(=O)Cc2sc(Nc3cccc(OC)c3)nc2O)cc1	-1	-5	-2	1	6
CCOc1ccc(-c2nnc(NC(=O)C3CCN(S(=O)(=O)c4ccc5c(c4)CCC5)CC3)o2)cc1	9	26	23	12	44*
O=C(Nc1ccc(OCC(=O)N2CCOCC2)cc1)c1ccc2c(c1)OCO2	0	14	1	37*	0
COc1ccc(-c2cc(-c3ccc(F)cc3)[nH]c(=O)c2C#N)cc1	-4	24	4	16	40*
COc1ccc(CNC(=O)CN2CCN(Cc3ccccc3C)C2=O)cc1	6	7	8	15	-1
COc1ccc(CC(=O)N2CCc3cc(-c4noc(C)n4)ccc32)cc1	6	8	7	33*	1
O=C(CN1CCC2(CCC1=O)NC(=O)c1ccccc1O2)NC1CCCC1 (stereo not given)	2	18	6	6	-1
Cc1ccc(C(=O)c2cn(CC(=O)Nc3ccc(Cl)cc3)c3ccc(F)cc3c2=O)cc1	-4	-20	2	-60	15
COc1ccc(C(=O)[C@@H]2[C@H](C(=O)OC(c3ccccc3)c3ccccc3)N3c4ccccc4C=CC3[C@@]23C(=O)Nc2ccccc23)cc1 (stereo not given in full)	-1	-30	-19	-30	-7
Cc1nc2ccn(Cc3ccco3)c(=O)c2cc1C(=O)NCc1cccs1	1	-4	0	30*	3
COc1ccc(C(=O)CN2C(=O)N(c3cccc(C)c3)S(=O)(=O)c3ccccc32)cc1	-1	-4	5	-2	6
COc1cccc(-c2cc(C(=O)Nc3ccccc3)[nH]n2)c1	4	10	-7	22	3
O=C(COC(=O)c1cc(Cl)ccc1O)Nc1ccc2c(c1)OCCO2	3	16	5	14	11
